These results are taken from PubChem BioAssay (Tox21).

SMILES strings stand for the structures. Records with an inconclusive call do not appear. A call without a number means that no potency is given here. Values without a mark were called inactive. Calls of active or inactive are those of the source. Unless noted, the call rests on the fitted dose curve.

System in the first assay: not listed separately
Description: qHTS assay to identify small molecule agonists of the AP-1 signaling pathway (AID 1159526). The settings on record: ME-180 (cervical carcinoma) AP-1-bla reporter, beta-lactamase FRET ratio, 5 h; series mostly up to 76.8 µM. (In general: In qHTS, concentration-response curves come from the screen itself.)
On to `Cc1ccc(Br)cc1`, for which the Potency result was “inactive”.
Still for that read-out and setting: for `CCCCCCCCOCCC#N` the value was “inactive”; for `CCCOc1ccc(C(=O)OCCN(CC)CC)cc1N`, “inactive”.
With `NC(=O)CC[C@@H](N)C(=O)O`, the Potency entry is “inactive”.
The same measure, in the same setting: in the case of `CO/N=C(\C(=O)O)c1csc(NC(=O)CCl)n1` it was “inactive”; in that of `C=CCOC(=O)CCCCCCCC`, “inactive”.
The same measure, in the same setting: in the case of `O=C1CC2(CCCC2)CC(=O)N1CCNCC1COc2ccccc2O1` (configuration not stated) it was “inactive”.
On the same count and under the same terms, for `O=S(=O)(O)c1cc(I)c(O)c2ncccc12` the value was “inactive”.
Regarding `CCCCN1C(=O)c2ccccc2C1=O`, the Potency result was “inactive”.
As for `CC(C)OC(=O)C(C(=O)OC(C)C)=C1SC=CS1`, the Potency entry was “inactive”.
On the same count and under the same terms, in the case of `COC(=O)c1ccc(C(=O)O)cc1` it was “inactive”.
The same measure, in the same setting: for `C=CCN(CC=C)CC=C` the value was “inactive”; for `BrCCOc1ccccc1`, “inactive”; for `CC(=O)c1ccc(O)c(C(N)=O)c1`, “inactive”.

For the next assay, the target named is Retinoic acid receptor RXR-alpha (Homo sapiens) (UniProt P19793). Description: qHTS assay to identify small molecule agonists of the RXR signaling pathway (AID 1159527). Further: nearly all actives have a fitted effect of over 35% in size. Further: potency means the concentration at half of the fitted maximal effect. Conditions: HEK293T RXRa-UAS-bla, beta-lactamase ratio, 16 h; series mostly up to 76.8 µM. The essentials: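 Cells plated at 2,000/well, rested 5 hr at 37 C, pin-dosed with DMSO compound solutions, incubated 16 hr, then loaded with B/G FRET substrate for 2 hr at RT before dual-emission fluorescence reading.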
Sequence of Retinoic acid receptor RXR-alpha (Homo sapiens) (P19793 whole entry, looked up): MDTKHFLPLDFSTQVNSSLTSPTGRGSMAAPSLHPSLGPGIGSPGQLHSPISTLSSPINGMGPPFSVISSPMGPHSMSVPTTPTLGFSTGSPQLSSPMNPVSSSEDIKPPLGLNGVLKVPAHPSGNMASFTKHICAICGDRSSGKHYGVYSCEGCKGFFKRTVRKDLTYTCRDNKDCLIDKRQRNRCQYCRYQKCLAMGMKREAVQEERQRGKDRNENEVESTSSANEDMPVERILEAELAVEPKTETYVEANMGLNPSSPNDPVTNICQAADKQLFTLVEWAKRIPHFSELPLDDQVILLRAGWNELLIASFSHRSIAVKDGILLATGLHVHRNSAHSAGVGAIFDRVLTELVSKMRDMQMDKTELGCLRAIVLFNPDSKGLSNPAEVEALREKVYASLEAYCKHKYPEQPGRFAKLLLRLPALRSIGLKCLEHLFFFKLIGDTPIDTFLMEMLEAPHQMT
On to `COc1ccccc1N1CCN(CC(O)COc2cc(OC)c(OC)c(OC)c2)CC1` (configuration not stated), for which the Potency result was “inactive”.
The same measure, in the same setting: for `CC(=O)O[C@@H]1CC2C3CCc4cc(OC(=O)c5ccccc5)ccc4C3CCC2(C)[C@H]1OC(C)=O` (some centres not stated) the value was “inactive”; for `CCCCCCCCCCCCCCBr`, “inactive”; for `NNC(=O)CCCCC(=O)NN`, “inactive”.
Still for that read-out and setting: for `Nc1nc(Cl)cc(Cl)n1` the value was “inactive”.
Still for that read-out and setting: in the case of `C=CCON/C(CCC)=C1\C(=O)CC(C)(C)C(C(=O)OC)=C1O` it was “inactive”; in that of `CCCC(C)C(O)CC` (configuration not stated), “inactive”.
Consider `CC(C)(C)OC(=O)c1ccccc1C(=O)O`, for which the Potency entry was “inactive”.
The same measure, in the same setting: in the case of `C=CC(=O)OCC[N+](C)(C)C` it was “inactive”.
Regarding `CC/C=C\CCOC(=O)c1ccccc1`, the Potency result was “inactive”.
On the same count and under the same terms, for `O=P(O)(O)C(O)(Cc1cccnc1)P(=O)(O)O` the value was “inactive”.
Same read-out and setting: in the case of `CCN1CCN(C(=O)N[C@@H](C(=O)N[C@@H]2C(=O)N3[C@@H]2SC(C)(C)[C@H]3C(=O)O)c2ccccc2)C(=O)C1=O` it was “inactive”; in that of `COC(=O)N/N=C/c1c[n+]([O-])c2ccccc2[n+]1[O-]`, “inactive”.
As for `CCCCCCCCCCCCCCCC(=O)OC`, the activation was -1.09% [at 15.8 µM].
In the case of `Cc1ccccc1C#N`, the Potency result is “inactive”.
Still for that read-out and setting: in the case of `C[C@H]1COc2c(C3(N)CC3)c(F)cc3c(=O)c(C(=O)O)cn1c23` it was “inactive”; in that of `CC(C)=CCC/C(C)=C\C#N`, “inactive”.
On the same count and under the same terms, for `N#CC1(N)CCCCC1` the value was “inactive”; for `O=S(=O)(O)CC(O)CCl` (configuration not stated), “inactive”.
Consider `CCCCCCCCCCCCCCCC/C=C/C1CC(=O)OC1=O` (configuration not stated), for which the Potency entry was “inactive”.
As for `Cc1ccc(Br)cc1`, the Potency entry is “inactive”.
Same read-out and setting: in the case of `CCCCCCCCOCCC#N` it was “inactive”.
For the molecule `CCCOc1ccc(C(=O)OCCN(CC)CC)cc1N`, the Potency result is “inactive”.
Still for that read-out and setting: in the case of `NC(=O)CC[C@@H](N)C(=O)O` it was “inactive”; in that of `CO/N=C(\C(=O)O)c1csc(NC(=O)CCl)n1`, “inactive”.
As for `C=CCOC(=O)CCCCCCCC`, the Potency was 17.5 µM (active).
On the same count and under the same terms, in the case of `O=C1CC2(CCCC2)CC(=O)N1CCNCC1COc2ccccc2O1` (configuration not stated) it was “inactive”; in that of `O=S(=O)(O)c1cc(I)c(O)c2ncccc12`, “inactive”.
On the same count and under the same terms, for `CCCCN1C(=O)c2ccccc2C1=O` the value was “inactive”; for `CC(C)OC(=O)C(C(=O)OC(C)C)=C1SC=CS1`, “inactive”; for `COC(=O)c1ccc(C(=O)O)cc1`, “inactive”.
Same read-out and setting: in the case of `C=CCN(CC=C)CC=C` it was “inactive”; in that of `BrCCOc1ccccc1`, “inactive”.

System in the next assay: not listed separately
Description: qHTS assay to identify small molecule agonists of the RXR signaling pathway - cell viability counter screen (AID 1159529; active means well fitted cell-killing curve with a large enough effect in the repeat runs; further: nearly all actives have a fitted effect of over 50% in size). Conditions: RXR-alpha-bla HEK293T viability, CellTiter-Glo, 16 h; series mostly up to 76.8 µM. The essentials:
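Steps: seed RXR-alpha-UAS-bla HEK 293T cells in assay medium containing 2% charcoal-stripped FBS; incubate 5 hr; add compounds in DMSO; incubate 16 hr at 37 C; after the bla read, add CellTiter-Glo and read luminescence at 30 min.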
As to `CC(=O)O[C@@H]1CC2C3CCc4cc(OC(=O)c5ccccc5)ccc4C3CCC2(C)[C@H]1OC(C)=O` (some centres not stated), the Potency result is “inactive”.
On the same count and under the same terms, in the case of `C/C=C(\C)C=O` it was “inactive”.
Still for that read-out and setting: for `NNC(=O)CCCCC(=O)NN` the value was “inactive”.
Still for that read-out and setting: for `Nc1nc(Cl)cc(Cl)n1` the value was “inactive”.
As for `C=CCON/C(CCC)=C1\C(=O)CC(C)(C)C(C(=O)OC)=C1O`, the Potency entry was “inactive”.
Still for that read-out and setting: in the case of `CCCCOCCCC` it was “inactive”; in that of `CCCC(C)C(O)CC` (configuration not stated), “inactive”; in that of `Cc1cc(C)c(N)c(Cl)c1`, “inactive”.
In the case of `C=CC(=O)OCC[N+](C)(C)C`, the Potency result is “inactive”.
In the case of `CC/C=C\CCOC(=O)c1ccccc1`, the Potency entry was “inactive”.
Same read-out and setting: for `CCN1CCN(C(=O)N[C@@H](C(=O)N[C@@H]2C(=O)N3[C@@H]2SC(C)(C)[C@H]3C(=O)O)c2ccccc2)C(=O)C1=O` the value was “inactive”; for `COC(=O)N/N=C/c1c[n+]([O-])c2ccccc2[n+]1[O-]`, “inactive”.
For `CCCCCCCCCCCCCCCC(=O)OC`, the activity change, negative = cytotoxicity is -3.67% [at 15.8 µM].
Turning to `Cc1ccccc1C#N`, the Potency entry is “inactive”.
The same measure, in the same setting: in the case of `C[C@H]1COc2c(C3(N)CC3)c(F)cc3c(=O)c(C(=O)O)cn1c23` it was “inactive”; in that of `CC(C)=CCC/C(C)=C\C#N`, “inactive”; in that of `N#CC1(N)CCCCC1`, “inactive”.
Still for that read-out and setting: for `NCC1CCC(C(=O)Oc2ccc(CCC(=O)O)cc2)CC1` (configuration not stated) the value was “inactive”; for `O=S(=O)(O)CC(O)CCl` (configuration not stated), “inactive”; for `CCCCCCCCOCCC#N`, “inactive”.
On the same count and under the same terms, for `CCCOc1ccc(C(=O)OCCN(CC)CC)cc1N` the value was “inactive”; for `NC(=O)CC[C@@H](N)C(=O)O`, “inactive”; for `CO/N=C(\C(=O)O)c1csc(NC(=O)CCl)n1`, “inactive”.
Take `C=CCOC(=O)CCCCCCCC`: the Potency entry was “inactive”.
Regarding `O=S(=O)(O)c1cc(I)c(O)c2ncccc12`, the Potency entry is “inactive”.
Same read-out and setting: for `CC(C)OC(=O)C(C(=O)OC(C)C)=C1SC=CS1` the value was “inactive”.
The same measure, in the same setting: in the case of `COC(=O)c1ccc(C(=O)O)cc1` it was “inactive”; in that of `C=CCN(CC=C)CC=C`, “inactive”; in that of `BrCCOc1ccccc1`, “inactive”.
The same measure, in the same setting: in the case of `CC(=O)c1ccc(O)c(C(N)=O)c1` it was “inactive”.
